Our source for the Potency values is PubChem BioAssay (Tox21).

The target in assay [1] is Acetylcholinesterase (Homo sapiens) (UniProt P22303). The experiment in a line: Acetylcholinesterase (AChE) small molecule antagonists: colormetric cell-based qHTS assay (AID 1347395). Also: nearly all actives have a fitted effect of over 30% in size. In short, it runs like this: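 Homogeneous whole-cell format. SH-SY5Y cells seeded overnight, dosed with compound (30 min, 37 C, 5% CO2), then given DTNB/acetylthiocholine cocktail for 90 min at 37 C; colorimetric signal.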
Sequence of Acetylcholinesterase (Homo sapiens) (P22303 whole entry, looked up): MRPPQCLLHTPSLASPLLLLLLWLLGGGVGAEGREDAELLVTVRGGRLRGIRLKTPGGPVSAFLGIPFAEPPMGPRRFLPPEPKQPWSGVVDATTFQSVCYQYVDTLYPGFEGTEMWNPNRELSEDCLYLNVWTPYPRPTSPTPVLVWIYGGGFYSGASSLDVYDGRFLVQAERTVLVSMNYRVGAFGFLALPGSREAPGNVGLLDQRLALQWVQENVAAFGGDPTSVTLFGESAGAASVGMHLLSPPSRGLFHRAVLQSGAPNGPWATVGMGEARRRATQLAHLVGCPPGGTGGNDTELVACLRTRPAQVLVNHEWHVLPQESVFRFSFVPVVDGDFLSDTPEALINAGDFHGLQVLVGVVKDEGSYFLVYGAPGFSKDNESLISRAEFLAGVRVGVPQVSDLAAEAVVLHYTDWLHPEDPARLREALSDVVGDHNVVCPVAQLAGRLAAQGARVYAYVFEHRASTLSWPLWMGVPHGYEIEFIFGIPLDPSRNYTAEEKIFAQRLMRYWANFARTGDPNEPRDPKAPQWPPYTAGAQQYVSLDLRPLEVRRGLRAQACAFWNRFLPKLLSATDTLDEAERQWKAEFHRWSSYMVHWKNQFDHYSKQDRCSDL

Assay [2] has the same target. Briefly: Acetylcholinesterase (AChE) small molecule antagonists: enzyme-based qHTS assay (AID 1347397). Also: nearly all actives have a fitted effect of over 55% in size. Also: potency is read from the fitted curve at half-maximal effect. The note with it: Potency: AChE enzyme activity inhibition; outcome: AChE enzyme activity inhibition. In short, it runs like this: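 Absorbance-based detection of thiocholine with DTNB served as the read-out. Recombinant human AChE was exposed to compound for 30 min at RT before a 10 min RT incubation with acetylthiocholine.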

Assay [3] shares this target. The experiment in a line: Acetylcholinesterase (AChE) small molecule antagonists: fluorescence cell-based qHTS assay (AID 1347398). Also: nearly all actives have a fitted effect of over 50% in size. Also: potency is read from the fitted curve at half-maximal effect. The following applies: Potency: AChE activity; outcome: AChE activity. In short, it runs like this: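 Fluorimetric cell-based assay: intact SH-SY5Y cells, 30 min compound preincubation at 37 C, acetylthiocholine substrate with thiol probe Thiolite Green, 40 min RT development, fluorescence 490/520 nm.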

Assay [4] shares this target. Briefly: Acetylcholinesterase (AChE) small molecule antagonists: enzyme-based qHTS assay with human liver microsomes (AID 1347399). Also: nearly all actives have a fitted effect of over 60% in size. The following applies: Potency: qHTS inhibition; outcome: qHTS inhibition. In short, it runs like this:
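Recombinant human AChE (50 mU/mL in the enzyme mix) and human liver microsomes (0.25 mg/mL final) were preincubated with compound and NADPH (0.25 mg/mL final) for 30 min at 37 C. Acetylthiocholine/DTNB was then added; thiocholine was read colorimetrically after 10 min at room temperature.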

A number with no mark means an inactive call. Records with an inconclusive call do not appear. The source made the active and inactive calls. Calls follow the shape of the full dose curve.

Consider `O=C(/C=C/c1ccccc1)OCCCc1ccccc1`, for which the Potency entry in assay [1], in assay [2], in assay [3] and in assay [4] was “inactive” throughout.
Turning to `CNC(=O)c1cc(Oc2ccc(NC(=O)Nc3ccc(Cl)c(C(F)(F)F)c3)cc2)ccn1`, the Potency result in assay [1], in assay [2], in assay [3] and in assay [4] was “inactive” in each case.
Turning to `CC1(C)[C@H](C(=O)OCc2cccc(Oc3ccccc3)c2)[C@@H]1C=C(Cl)Cl`, the Potency entry in assay [1], in assay [2], in assay [3] and in assay [4] was “inactive” throughout.
As to `CSc1nnc(C(C)(C)C)c(=O)[nH]1`, the Potency entry in assay [1], in assay [2], in assay [3] and in assay [4] was “inactive” in each case.
Take `CCC(C(=O)NC(N)=O)c1ccccc1` (stereo not given): the Potency entry in assay [1], in assay [2], in assay [3] and in assay [4] was “inactive” each time.
On to `CCc1nn(C2CCCCC2)c2cc(C3(C#N)CCC(C(=O)O)CC3)ccc12` (stereo not given), for which the Potency entry in assay [1], in assay [2], in assay [3] and in assay [4] was “inactive” in each case.
Consider `O=C1c2ccccc2C(=O)N1CCl`, for which the Potency entry in assay [1], in assay [2], in assay [3] and in assay [4] was “inactive” in each case.
As to `CCCC(=O)c1ccccc1`, the Potency entry in assay [1], in assay [2], in assay [3] and in assay [4] was “inactive” each time.
Turning to `CCCCOC(=O)C(C)OC(=O)CCC` (stereo not given), the Potency entry in assay [1], in assay [2], in assay [3] and in assay [4] was “inactive” throughout.
Regarding `CC(C)C(=O)c1c(C(C)C)nn2ccccc12`, the Potency entry in assay [1], in assay [2], in assay [3] and in assay [4] was “inactive” throughout.
For the molecule `CC(=O)Oc1ccccc1C(=O)O`, the Potency result in assay [1], in assay [2], in assay [3] and in assay [4] was “inactive” throughout.
Regarding `CCCCOCC(C)OCC(C)O` (stereo not given), the Potency entry in assay [1] and in assay [4] was “inactive” throughout. The Potency in assay [2] is 57.8 µM (active); in assay [3] it was 29 µM (active).
For the molecule `CCCC(C)c1ccccc1O` (stereo not given), the Potency result in assay [1], in assay [2], in assay [3] and in assay [4] was “inactive” each time.
Regarding `CC(=O)OCCC1CCCCC1`, the Potency result in assay [1], in assay [2], in assay [3] and in assay [4] was “inactive” in each case.
As for `CC1(C)[C@@H]2CC[C@@]1(C)[C@H](O)C2`, the Potency result in assay [1], in assay [2], in assay [3] and in assay [4] was “inactive” throughout.
Consider `CCCCN1C(=O)c2ccccc2C1=O`, for which the Potency result in assay [1], in assay [2], in assay [3] and in assay [4] was “inactive” throughout.
For the molecule `O=C(c1ccc(O)cc1)c1ccc(O)cc1`, the Potency result in assay [1], in assay [2], in assay [3] and in assay [4] was “inactive” each time.
Consider `O=C(O)C(=O)Cc1ccccc1`, for which the Potency result in assay [1], in assay [2], in assay [3] and in assay [4] was “inactive” in each case.
For `CC(C)(c1cc(Br)c(OCC(Br)CBr)c(Br)c1)c1cc(Br)c(OCC(Br)CBr)c(Br)c1` (stereo not given), the Potency result in assay [1], in assay [2], in assay [3] and in assay [4] was “inactive” throughout.
For `C=Cc1ccc(OC(C)=O)cc1`, the Potency entry in assay [1], in assay [2], in assay [3] and in assay [4] was “inactive” each time.
As for `CCc1ccc(CCOc2ccc(CC3SC(=O)NC3=O)cc2)nc1` (stereo not given), the Potency entry in assay [1], in assay [2], in assay [3] and in assay [4] was “inactive” each time.
As for `On1nnc2ccccc21`, the Potency entry in assay [1], in assay [2], in assay [3] and in assay [4] was “inactive” each time.
As for `COc1cc(C=O)ccc1OC(=O)C(C)C`, the Potency result in assay [1], in assay [2], in assay [3] and in assay [4] was “inactive” throughout.
For `C1=C\CC/C=C\CC/1`, the Potency result in assay [1], in assay [2], in assay [3] and in assay [4] was “inactive” throughout.
Regarding `C[C@]12CCC(=O)C=C1CC[C@@H]1[C@@H]2[C@@H](O)C[C@@]2(C)[C@H]1CC[C@]2(O)C(=O)CO`, the Potency result in assay [1], in assay [2], in assay [3] and in assay [4] was “inactive” throughout.
On to `O=C(Cl)c1ccc([N+](=O)[O-])cc1`, for which the Potency result in assay [1], in assay [2], in assay [3] and in assay [4] was “inactive” in each case.
`O=C1OCCO1`: the Potency entry in assay [1], in assay [2], in assay [3] and in assay [4] was “inactive” each time.
Take `Cc1coc2ccccc2c1=O`: the Potency result in assay [1], in assay [2], in assay [3] and in assay [4] was “inactive” each time.
As for `CCCC/C=C/CCCCO`, the Potency result in assay [1], in assay [2], in assay [3] and in assay [4] was “inactive” each time.
Turning to `C[C@]12C=CC(=O)C=C1[C@@H](F)C[C@@H]1[C@@H]2[C@@H](O)C[C@@]2(C)[C@H]1CC[C@]2(O)C(=O)CO`, the Potency result in assay [1], in assay [2], in assay [3] and in assay [4] was “inactive” throughout.
